From PubChem BioAssay (Tox21)
Results filed as inconclusive are left out. The source made the active and inactive calls. Unless noted, calls come from the whole dose curve; as a rule, active = well fitted curve in the direction sought with a large enough effect in the repeat runs; inconclusive = weak or mixed curves; inactive = no such curve, though single readings can be large; an effect the other way counts as inactive or inconclusive.

Tests used:
[1] = qHTS assay to identify small molecule antagonists of the thyroid receptor (TR) signaling pathway (AID 743065); note: series mostly up to about 70 µM; nearly all actives have a fitted effect of over 55% in size
Procedure, shortened: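 GH3.TRE-Luc rat pituitary cells carrying two TR response elements driving luciferase were plated for 4 h, given compound plus 1 nM T3 (final), and incubated 23.5 h at 37 C. ONE-Glo luminescence measured reporter inhibition; CellTiter-Fluor fluorescence tracked cytotoxicity.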

[2] = tested on: thyroid hormone receptor (rat, GH3 cells); assay: qHTS assay to identify small molecule agonists of the thyroid receptor (TR) signaling pathway (AID 743066; calls by dose curve)
[3] = target: Estrogen receptor (Homo sapiens) (UniProt P03372); assay: qHTS assay to identify small molecule antagonists of the estrogen receptor alpha (ER-alpha) signaling pathway (AID 743069; active = well fitted curve in the direction sought with a large enough effect in the signal ratio in the repeat runs, not every such curve was filed as active; the % refers to the signal ratio)
Procedure, shortened: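 Estradiol-stimulated ER-alpha-UAS-bla HEK293 cells, 18 hr compound exposure at 37C. LiveBLAzer B/G substrate, 2 hr RT, fluorescence read.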

[4] = qHTS assay to identify small molecule antagonists of the estrogen receptor alpha (ER-alpha) signaling pathway - cell viability counter screen (AID 743074; calls by dose curve;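 note: HEK293 cells carrying ER-alpha-UAS-bla reporter stimulated with 17beta-estradiol; nearly all actives have a fitted effect of over 45% in size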)
[5] = target: Estrogen receptor (Homo sapiens) (UniProt P03372); assay: qHTS assay to identify small molecule agonists of the estrogen receptor alpha (ER-alpha) signaling pathway (AID 743075; calls by dose curve;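 note: HEK293 GripTite cells with ER-alpha and UAS-driven beta-lactamase reporter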)
[6] = target: Estrogen receptor (Homo sapiens) (UniProt P03372); assay: qHTS assay to identify small molecule agonists of the estrogen receptor alpha (ER-alpha) signaling pathway using the BG1 cell line (AID 743079); note: nearly all actives have a fitted effect of over 20% in size; note: potency is the fitted concentration of half-maximal effect
[7] = qHTS assay to identify small molecule antagonists of the estrogen receptor alpha (ER-alpha) signaling pathway using the BG1 cell line - cell viability counter screen (AID 743081);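 note: compound given together with 17beta-estradiol as the ER stimulus; series mostly up to about 70 µM; nearly all actives have a fitted effect of over 45% in size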
Aromatase (Homo sapiens) = Aromatase (Homo sapiens) (UniProt P11511); assay: qHTS assay to identify aromatase inhibitors (AID 743083); note: series mostly up to about 70 µM; nearly all actives have a fitted effect of over 55% in size
[8] = qHTS assay to identify aromatase inhibitors - cell viability counter screen (AID 743084);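 note: cells stimulated with testosterone during compound exposure; nearly all actives have a fitted effect of over 55% in size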
[9] = qHTS assay to identify small molecule antagonists of the estrogen receptor alpha (ER-alpha) signaling pathway using the BG1 cell line (AID 743080; calls by dose curve;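 note: BG1 cells stimulated with 17beta-estradiol alongside compound; series mostly up to about 70 µM; nearly all actives have a fitted effect of over 25% in size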)
Procedure, shortened: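 BG1Luc4E2, endogenous ER-alpha, 4xERE-luc; 5 d charcoal-stripped FBS, phenol red free; 24 h plating; cpd + 17beta-estradiol 21.5 h, 37 C/5% CO2; CellTiter-Fluor viability 30 min, then ONE-Glo luciferase 30 min RT.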
% is set by controls: 0 for no effect and ±100 for the full control effect.

Chain of Estrogen receptor (Homo sapiens) (P03372 whole entry, looked up): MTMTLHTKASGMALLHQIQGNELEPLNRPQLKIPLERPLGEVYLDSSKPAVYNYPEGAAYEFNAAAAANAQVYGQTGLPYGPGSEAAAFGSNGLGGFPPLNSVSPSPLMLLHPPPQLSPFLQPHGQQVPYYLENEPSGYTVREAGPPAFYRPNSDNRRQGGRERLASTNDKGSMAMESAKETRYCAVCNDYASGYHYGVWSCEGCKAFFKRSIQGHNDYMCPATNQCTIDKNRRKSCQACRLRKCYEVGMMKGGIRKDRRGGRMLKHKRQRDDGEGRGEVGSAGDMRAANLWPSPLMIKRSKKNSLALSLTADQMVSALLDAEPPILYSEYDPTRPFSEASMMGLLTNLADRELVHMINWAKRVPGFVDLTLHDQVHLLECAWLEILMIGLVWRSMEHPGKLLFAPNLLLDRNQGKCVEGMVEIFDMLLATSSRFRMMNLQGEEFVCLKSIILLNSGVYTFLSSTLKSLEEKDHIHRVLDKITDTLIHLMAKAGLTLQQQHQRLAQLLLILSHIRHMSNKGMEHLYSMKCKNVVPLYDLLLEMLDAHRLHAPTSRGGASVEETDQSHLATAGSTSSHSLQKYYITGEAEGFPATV
Chain of Aromatase (Homo sapiens) (P11511 whole entry, looked up): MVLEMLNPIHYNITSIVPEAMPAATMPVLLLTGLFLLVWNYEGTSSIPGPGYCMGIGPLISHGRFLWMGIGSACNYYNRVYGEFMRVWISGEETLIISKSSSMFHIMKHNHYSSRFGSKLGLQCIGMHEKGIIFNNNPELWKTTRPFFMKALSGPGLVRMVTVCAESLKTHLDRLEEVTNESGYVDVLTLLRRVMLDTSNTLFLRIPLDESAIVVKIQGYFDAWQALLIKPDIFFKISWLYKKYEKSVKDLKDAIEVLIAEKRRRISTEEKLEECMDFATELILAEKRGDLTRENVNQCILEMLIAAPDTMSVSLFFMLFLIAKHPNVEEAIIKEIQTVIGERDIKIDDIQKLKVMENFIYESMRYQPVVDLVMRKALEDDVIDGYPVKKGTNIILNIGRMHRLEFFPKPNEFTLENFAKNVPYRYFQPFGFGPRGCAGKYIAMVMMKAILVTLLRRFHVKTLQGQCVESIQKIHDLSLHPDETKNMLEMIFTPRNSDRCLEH

CC/C=C\C#N
inactive: Potency [1] | Potency [2] | Potency [3] | outcome [4] | Potency [5] | Potency [6] | outcome [7] | Potency (Aromatase (Homo sapiens)) | Potency [8]

NS(=O)(=O)c1cc2c(cc1Cl)NC(CSCc1ccccc1)=NS2(=O)=O
inactive: Potency [1] | Potency [2] | Potency [3] | outcome [4] | Potency [5] | Potency [6] | outcome [7] | Potency (Aromatase (Homo sapiens)) | Potency [8]

CCCCCCCCN(C)CCCCCCCC
inactive: Potency [1] | Potency [2] | Potency [3] | outcome [4] | Potency [5] | Potency [6] | outcome [7] | Potency (Aromatase (Homo sapiens)) | Potency [8]

CN(C)N=Nc1ccccc1
inactive: Potency [1] | Potency [2] | outcome [4] | outcome [7]

O=C(O)c1ccccc1S
inactive: Potency [1] | Potency [2] | Potency [3] | Potency [5] | Potency [6] | Potency (Aromatase (Homo sapiens)) | Potency [8]

O=S(=O)(O)c1ccccc1O
inactive: Potency [1] | Potency [2] | Potency [3] | Potency [5] | Potency [6] | outcome [7] | Potency (Aromatase (Homo sapiens)) | Potency [8]

NS(=O)(=O)c1cc(C2(O)NC(=O)c3ccccc32)ccc1Cl (stereo not drawn)
inactive: Potency [1] | Potency [2] | outcome [4] | outcome [7] | Potency (Aromatase (Homo sapiens)) | Potency [8]

CCCCCCCCC=O
inactive: Potency [1] | Potency [2] | outcome [4] | Potency [6] | outcome [7]

CCCCC=O
inactive: Potency [1] | Potency [2] | outcome [4] | outcome [7]

CCN1CCCC1CNC(=O)c1cc(S(N)(=O)=O)ccc1OC (stereo not drawn)
inactive: Potency [1] | Potency [2] | outcome [4] | outcome [7] | Potency (Aromatase (Homo sapiens)) | Potency [8]

NC(=S)Nc1cccc2ccccc12
inactive: activity, negative = inhibition [1] -4.6% [at 8.44 µM] | activation [2] 0.336% [at 8.08 µM] | activity, negative = cytotoxicity [4] 13.6% [at 6.72 µM] | activity change, negative = cytotoxicity [7] -0.944% [at 8.47 µM] | activity, negative = inhibition (Aromatase (Homo sapiens)) 16.7% [at 8.47 µM] | activity change, negative = cytotoxicity [8] 1.26% [at 8.47 µM]

CCC(=O)c1cccc(Cl)c1
inactive: Potency [1] | Potency [2] | outcome [4] | outcome [7] | Potency (Aromatase (Homo sapiens)) | Potency [8]

Cn1ccc2cc3c(cc21)CCN3C(=O)Nc1cccnc1
inactive: Potency [1] | Potency [2] | outcome [4] | outcome [7] | Potency (Aromatase (Homo sapiens)) | Potency [8]
active: Potency [6] 5.31 µM

COC(=O)CCCC(=O)O
inactive: Potency [1] | Potency [2] | outcome [4] | Potency [5] | Potency [6] | Potency [9] | outcome [7] | Potency (Aromatase (Homo sapiens)) | Potency [8]

CCOC(=O)Cn1c(=O)sc2cccc(Cl)c21
inactive: Potency [1] | Potency [2] | outcome [4] | Potency [5] | Potency [6] | Potency [9] | outcome [7] | Potency (Aromatase (Homo sapiens)) | Potency [8]

CCCCCCCCCCCCI
inactive: Potency [1] | Potency [2] | outcome [4] | outcome [7]
